Several values for one entry are separate records, joined by “and”; a condition that tells them apart may be missing. Equal values may be shown once. Hit rate of the full screen: of about 65,000 compounds, about 45 (0.07%) were called active. Calls follow the shape of the full dose curve. The list is a sample of the results.
Potency is read from the fitted curve at half-maximal effect.

The test has as its system Schistosoma mansoni peroxiredoxin 2 (Prx2). Description: Schistosoma Mansoni Peroxiredoxins (Prx2). The note with it: S. mansoni Prx2 activity coupled to TGR/GSH (TGR is thioredoxin glutathione reductase), NADPH fluorescence loss, qHTS. The source says: NIH Molecular Libraries Screening Centers Network [MLSCN]
NIH Chemical Genomics Center [NCGC]
David Williams [Illinois State University]
Schistosoma mansoni, a causative agent of schistosomiasis, resides in the bloodstream of their host up to 30 years without being eliminated by the host immune attack. One proposed survival mechanism is the production of an antioxidant "firewall" that neutralizes the oxidative assault of the host's immune attack. Schistosoma mansoni peroxiredoxins (Prx) are important parasite antioxidant proteins that play a crucial role in redox balance mechanisms. […] First, the proteins are essential for the parasite survival. […] Third, the protein(s) is amenable for study at the molecular level and can be produced in bacteria in large quantities, in soluble and active form. Inhibition of Prx activity was screened in a coupled-enzyme format with reducing equivalents being transferred from NADPH to […] intermediate via thioredoxin/glutathione reductase (TGR)-catalyzed reaction, then from thioredoxin to hydrogen peroxide via Prx-catalyzed electron transfer. A decrease in the fluorescence intensity of NADPH was used to measure the enzyme activity. Purified S. mansoni TGR and Prx were provided by Professor David L. Williams, Illinois State University.
NCGC Assay Protocol Summary:
100 mM phosphate buffer, pH 7.4, 10 mM EDTA, 0.01% Tween-20.
100 uM NADPH/25 nM TGR/700 uM GSH/50 nM Prx2 mixture in columns 1, 2, 5-48. Titration of control potassium antimonyl tartrate (PAT, from 1 mM, then 1:5) pin-transferred to lower half of column 2. Column 1 and upper half of column 2 are neutral (100% activity).
Three uL of reagents were dispensed to 1536-well Greiner black plates. Compounds and controls (20 nL) were transferred via Kalypsys PinTool. The plates were incubated for 15 min at room temperature, and then a 1 uL aliquot of 400 uM NADPH/700 uM GSH was added, immediately followed by a 1uL aliquot of 2.5 mM H2O2 (to start the reaction). The plate was transferred to ViewLux (Perkin-Elmer) High-throughput CCD imager where kinetic measurements (every 30 sec, for a total of 8 min) of NADPH fluorescence were taken using 365 nm excitation/450 nm emission filter set. During dispense, enzyme-containing reagent bottles were kept submerged into 4 deg C water bath to minimize degradation.
Keywords: NIH Roadmap, MLSCN, MLI, MLSMR, David Williams, Peroxyredoxin, Schistosoma mansoni, prx2, prx, , qHTS, NCGC
Take `CCNc1ncc2nc(CCc3ccccc3)c(=O)n(-c3ccc(OC)cc3)c2n1`: the Potency is > 57 µM (inactive). Consider `Oc1c(Br)cc(CN(Cc2cc(Br)c(O)c(Br)c2)C2CCCCC2)cc1Br`, for which the Potency is > 57 µM (inactive). As to `COc1ccc(-n2c(=O)c(C)nc3cnc(N4CCOCC4)nc32)cc1`, the Potency is > 57 µM (inactive).

Turning to `C[C@@H](N)[C@@H](C)Cc1ccccc1`, the Potency was > 57 µM (inactive). On to `CN1CCN2c3ccccc3Cc3ccccc3[C@@H]2C1`, for which the Potency is > 57 µM (inactive). In the case of `CNc1nc(-c2ccccc2OC)nc2ccccc12`, the Potency is > 57 µM (inactive). For the molecule `O=C(Nc1ccccc1)N[C@H]1C[C@H](C(=O)O)Nc2cc(Cl)cc(Cl)c21`, the Potency was > 57 µM (inactive). On to `COc1ccc(C(=O)N/N=C2/C(=O)c3c(C)cc(C)cc3CC2(C)C)cc1`, for which the Potency was > 57 µM (inactive).

For `N#Cc1cc2[nH]c(=O)c(=O)[nH]c2cc1[N+](=O)[O-]`, the Potency is > 25.6 µM (inactive). To `c1cncc(CNc2ccnc(-c3ccc4c(c3)OCO4)n2)c1` belongs > 57 µM (inactive); to `O=C(c1csnn1)N1CCC2(CCN(Cc3nccs3)CC2)CC1`, > 57 µM (inactive). To `COCCNc1ncnc2ccc(-c3ccccc3CN(C)C)cc12` belongs > 57 µM (inactive). For the molecule `O=c1c(-c2ccc(F)cc2)nc2cnc(N3CCOCC3)nc2n1-c1ccccc1`, the Potency was > 11.4 µM (inactive). Consider `CC(=O)/C(=N\N=C(N)N)c1ccccc1`, for which the Potency is > 57 µM (inactive). As for `COCCn1c(=O)c(-c2ccccc2)nc2cnc(N3CCOCC3)nc21`, the Potency was > 57 µM (inactive). For the molecule `CN(C)c1ncc2nc(-c3ccc(F)cc3)c(=O)n(Cc3ccc(F)cc3)c2n1`, the Potency is > 57 µM (inactive). `O=C1NC(=O)[C@@](Cc2ccccc2)(c2cccnc2)N1`: the Potency was > 57 µM (inactive).

Regarding `N#Cc1cccc(-c2ccc3ncnc(NCc4cccs4)c3c2)c1`, the Potency was > 57 µM (inactive). With `O=C(Oc1ccc2c(c1)CN(Cc1ccccc1)CO2)c1ccccc1`, the Potency was > 57 µM (inactive). Consider `O=C(O)c1nn(-c2ccc(Cl)cc2)c2c1C(=O)c1ccccc1C2=O`, for which the Potency is > 57 µM (inactive).

For the molecule `O=C(O)c1c(Br)c(Br)c(Br)c(Br)c1C1c2ccc(O)cc2Oc2cc(O)ccc21`, the Potency is > 57 µM (inactive).

As for `c1ccc2c(Nc3ccncc3)nc(-c3ccc4c(c3)OCO4)nc2c1`, the Potency was > 57 µM (inactive).

With `CCON=C1C(C)(C)C(C)(C)C(C)(C)C1(C)C`, the Potency was > 57 µM (inactive). For `Cc1ccc(-c2nn(CC(C)(C)C)c3ncnc(N)c23)cc1`, the Potency is > 57 µM (inactive). To `CN/C(=C\[N+](=O)[O-])NCCSCc1csc(CN(C)C)n1` belongs > 57 µM (inactive); to `c1ccc2nc(C3=NCCN3)cnc2c1`, > 57 µM (inactive). `Cc1[nH]c(N)nc(=S)c1CCCNc1ccccc1`: the Potency is > 57 µM (inactive). For the molecule `COc1ncc2nc(-c3ccc(Cl)cc3)c(=O)n(C)c2n1`, the Potency is > 57 µM (inactive). Next, `CCNc1ncc2ncc(=O)n(CCc3ccccc3)c2n1`: > 57 µM (inactive); `COc1ccccc1-c1cc(NCc2cccs2)ncn1`: > 57 µM (inactive). For `O=C(c1csnn1)N1CCC2(CC1)CN(c1ncccn1)C2`, the Potency was > 57 µM (inactive).

Consider `COCCn1c(=O)c(-c2cccc(F)c2)nc2cncnc21`, for which the Potency is > 57 µM (inactive).

Take `Cc1c2c(nc3ccccc13)-c1cccc(=O)n1C2`: the Potency is > 57 µM (inactive). Turning to `O=C(c1ccco1)N1CCC[C@@]2(CCN(c3ccccc3)C2)C1`, the Potency is > 57 µM (inactive).

Consider `COc1ccc(C(=O)N2CCC3(CC2)CCN(c2ccccn2)CC3)cc1`, for which the Potency was > 57 µM (inactive).

For the molecule `CN(C)CC/C=C1\c2ccccc2CSc2ccccc21`, the Potency was > 57 µM (inactive). On to `COc1ccccc1CNc1ncnc2ccc(-c3ccc4c(c3)OCO4)cc12`, for which the Potency was > 57 µM (inactive). With `CC(C)NC(=O)N1CCC2(CC1)CCN(C(=O)c1cccn1C)CC2`, the Potency was > 57 µM (inactive). With `COc1ccccc1CNc1ccnc(-c2c(C)noc2C)n1`, the Potency is > 57 µM (inactive). As to `O=C(c1cnccn1)N1CCC[C@@]2(CCN(Cc3ccncc3)C2)C1`, the Potency is > 57 µM (inactive).

Regarding `COc1ccccc1N1CCN(CCN2C(=O)c3ccccc3C(C)(C)C2=O)CC1`, the Potency is > 57 µM (inactive). For `COC(=O)N1CCC2(CCCN(Cc3ccccc3OC)C2)CC1`, the Potency is > 57 µM (inactive). As to `N#C/C(=C\c1ccc(O)c(O)c1)C(=O)NCc1ccccc1`, the Potency is > 57 µM (inactive) and > 11.4 µM (inactive). On to `COc1ccc(Oc2ncc3nc(-c4ccc(F)cc4)c(=O)n(C)c3n2)cc1`, for which the Potency is > 57 µM (inactive). For the molecule `O=C(c1csnn1)N1CCC[C@@]2(CCN(c3cccc(-c4ccccc4)c3)C2)C1`, the Potency was > 57 µM (inactive). `Clc1ccc(C=Nc2ccc3c(c2)Cc2ccccc2-3)c(Cl)c1`: the Potency is > 57 µM (inactive). As for `CC(=O)N1CCC2(CCCN(c3ncccn3)C2)CC1`, the Potency was > 57 µM (inactive). In the case of `Cc1ccc(S(=O)(=O)NC(=O)NN2C[C@H]3CCC[C@@H]3C2)cc1`, the Potency was > 57 µM (inactive).

Turning to `COc1ccc2[nH]cc(CCNc3ncnc4ccc(-c5ccc(C(=O)N(C)C)cc5)cc34)c2c1`, the Potency was > 57 µM (inactive).

Regarding `N#C/C(=C\c1ccc(O)c(O)c1)C(N)=O`, the Potency was > 57 µM (inactive). Regarding `COC(=O)[C@@]1(Cc2ccc(F)cc2)[C@H]2c3cc(C(=O)N(C)C)n(CCc4c[nH]c5ccc(OC)cc45)c3C[C@H]2CN1C(=O)c1ccccc1`, the Potency was > 57 µM (inactive). For the molecule `CNc1ncnc2ccc(-c3cccc(NS(C)(=O)=O)c3)cc12`, the Potency was > 57 µM (inactive). Regarding `Nc1ccc2[nH]cc(CCC(=O)O)c2c1`, the Potency is > 57 µM (inactive).

In the case of `O=c1c(-c2ccc(F)c(F)c2)nc2cncnc2n1-c1ccccc1`, the Potency is > 57 µM (inactive). On to `COCCn1c(=O)c(-c2cccs2)nc2cnc(N3CCN(C)CC3)nc21`, for which the Potency is > 57 µM (inactive).

Take `O=C(O)c1nccnc1C(=O)Nc1ccc(Br)cn1`: the Potency is > 57 µM (inactive). Consider `Cc1nc2cnc(N3CCN(C)CC3)nc2n(CCC#N)c1=O`, for which the Potency was > 57 µM (inactive). In the case of `COc1ccccc1N1CCN(C[C@@H]2CN3C(=O)N(C)c4ccccc4C3=N2)CC1`, the Potency was > 57 µM (inactive).

As to `COC(=O)[C@@]1(Cc2ccc(OC)cc2)[C@H]2c3cc(C(=O)N4CCCC4)n(Cc4ccc(C(F)(F)F)nc4)c3C[C@H]2CN1C(=O)c1ccccc1`, the Potency was > 57 µM (inactive). With `CN(C)C(=O)c1ccc(-c2cncnc2Nc2ccccc2)cc1`, the Potency is > 57 µM (inactive). Regarding `NC(=O)c1ccc(OC[C@H](O)CN2CC=C(c3ccc(F)cc3)CC2)cc1`, the Potency is > 57 µM (inactive). Next, `COc1ccc2c(=O)cc(-c3ccccc3)oc2c1O`: > 57 µM (inactive); `NCCCNCCCCN(CCCN)/[N+]([O-])=N/O`: > 57 µM (inactive). To `OCCN1CCN(CC/C=C2\c3ccccc3Sc3ccc(C(F)(F)F)cc32)CC1` belongs > 57 µM (inactive); to `COCCn1c(=O)c(-c2cc(F)cc(F)c2)nc2cncnc21`, > 11.4 µM (inactive); to `Cc1c(S(=O)(=O)O)ccc(N=Nc2c(O)c(C(=O)O)cc3ccccc23)c1Cl`, > 57 µM (inactive). Consider `O=C(O)CS(=O)c1ccc2c3c(cccc13)C(=O)c1ccccc1-2` (centres undefined), for which the Potency was > 57 µM (inactive). Consider `CC(C)NC(=O)N1CC[C@@]2(CCCN(C(=O)c3cccn3C)C2)C1`, for which the Potency is > 57 µM (inactive). With `COC(=O)N1CCC2(CCCN(c3ccncc3)C2)CC1`, the Potency was > 57 µM (inactive).

Consider `COCCNc1ncnc2ccc(-c3cccnc3)cc12`, for which the Potency was > 57 µM (inactive).

Regarding `Cc1nc2cnc(N3CCN(C)CC3)nc2n(C[C@H]2CCCO2)c1=O`, the Potency was > 57 µM (inactive). In the case of `COc1ccc2[nH]cc(CCNc3cc(-c4ccccc4CN(C)C)ncn3)c2c1`, the Potency was > 57 µM (inactive). Regarding `COc1ccc(CNc2ncncc2-c2ccccc2OC)c(OC)c1`, the Potency is > 57 µM (inactive). For the molecule `COc1ccccc1-c1nc(N2CCN(C)CC2)c2ccccc2n1`, the Potency was > 57 µM (inactive). On to `C[C@]12CC[C@@H]3C(=CCc4cc(O)ccc43)[C@@H]1CCC2=O`, for which the Potency was > 57 µM (inactive).

For the molecule `CC(N)=NCc1cccc(CN)c1`, the Potency is > 57 µM (inactive). On to `CN=C(NC#N)NCCSCc1nc[nH]c1C`, for which the Potency was > 57 µM (inactive). For the molecule `ClC(Cl)(Cl)C(N1CCN(c2ccccc2)CC1)N1CCN(c2ccccc2)CC1`, the Potency was > 57 µM (inactive). For `COc1cccc(Cn2c(=O)cnc3cncnc32)c1`, the Potency is > 57 µM (inactive).

Take `Cc1ccc(NC(=O)c2cccc(N(C)C)c2)cc1NC(=O)c1ccc(O)cc1`: the Potency was > 57 µM (inactive). On to `COc1ccc(Oc2ncc3nc(C)c(=O)n(-c4ccccc4)c3n2)cc1`, for which the Potency is > 57 µM (inactive). For the molecule `CC1=CC(=O)C2=C(C)C[C@H](O)[C@@H]3[C@@H](OC(=O)[C@H]3C)[C@H]12`, the Potency is > 57 µM (inactive). Next, `Cc1cnc(CNc2cc(-c3c(C)noc3C)ncn2)cn1`: > 57 µM (inactive); `COCCn1c(=O)c(-c2cc(F)cc(F)c2)nc2cnc(N3CCNCC3)nc21`: > 57 µM (inactive); `CCCC(C(=O)OCCN(CC)CC)(c1ccccc1)c1ccccc1`: > 57 µM (inactive). To `O=c1cnc2cnc(Nc3ccccc3)nc2n1Cc1ccc(F)cc1` belongs > 57 µM (inactive); to `O=C1C(c2ccccn2)=[N+]([O-])c2ccccc21`, > 57 µM (inactive); to `CN(Cc1ccco1)c1ncncc1-c1ccoc1`, > 57 µM (inactive). Next, `C[C@H]1O[C@@H](CC(=O)O)Cc2c1c(O)c1c(O)cc(-c3cc(=O)c4c(=O)c5c(c(=O)c=4c3=O)C[C@H](CC(=O)O)O[C@@H]5C)c(O)c1c2O`: > 57 µM (inactive); `NS(=O)(=O)c1cc(Cl)c(Cl)c(S(N)(=O)=O)c1`: > 57 µM (inactive). On to `CCC(C)(C)N=C(NC#N)Nc1cccnc1`, for which the Potency is > 57 µM (inactive). Next, `COc1ccc(CNc2ncncc2-c2ccccc2C)c(OC)c1`: > 57 µM (inactive); `Cn1cc(-c2nc3cnc(N4CCNCC4)nc3n(CCc3ccccc3)c2=O)c2ccccc21`: > 57 µM (inactive). To `CN(C)c1ccc(-c2nc(NCCN3CCOCC3)c3ccccc3n2)cc1` belongs > 57 µM (inactive).

For the origin of these results see PubChem BioAssay AID448 (National Center for Advancing Translational Sciences (NCATS), 2006).
